In all, about 230,000 compounds went through this assay and about 1,500 (0.65%) were called active.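 The calls were made as follows: active = pattern-corrected inhibition of lipid staining of at least 50% with the nuclear-stain viability signal not falling by more than 50%; inactive = the rest, inconclusive results apart.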 The entries come from a sample that favours actives as a whole.

This assay in a line: TAG lipid buildup reduction in H9c2 cells – cell-based, uHTS, fluorescence, primary screen (AID 651582).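 As to inhibition: 0% = DMSO wells and 100% = triacsin C control wells.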 As to conditions: Nile Red lipid (TAG) fluorescence, at 12.5 µM, cells loaded with 200 µM oleic acid; DAPI nuclei signal change (viability), lower = more cytotoxic: measured here: DAPI nuclei count viability; inhibition: stronger effect = higher value.
Usually inhibition stands for the drop in the measured response relative to a control, in per cent. Consider `Clc1ccc(N/N=C/c2cccs2)nn1`, for which the DAPI nuclei signal change (viability), lower = more cytotoxic was 3.1% and the inhibition is -6.69% (inactive).

For `O=C(COC(=O)/C=C/c1ccc(Cl)cc1)NC1CCS(=O)(=O)C1` (stereo not given), the DAPI nuclei signal change (viability), lower = more cytotoxic is -1.68% and the inhibition is 1.31% (inactive).

For the molecule `Cc1ccc(OCC(=O)Nc2ccc(-c3nc4ncccc4o3)cc2)cc1`, the DAPI nuclei signal change (viability), lower = more cytotoxic was determined as 18.7% and the inhibition is 14% (inactive).

In the case of `CCS(=O)(=O)c1cc([N+](=O)[O-])c(Sc2ccccc2N)s1`, the DAPI nuclei signal change (viability), lower = more cytotoxic was -4.87% and the inhibition is 14.6% (inactive).

Turning to `O=C(Nc1nc2c(F)cc(F)cc2s1)C1COc2ccccc2O1` (stereo not given), the DAPI nuclei signal change (viability), lower = more cytotoxic was -6.26% and the inhibition is -0.591% (inactive).

For the molecule `COc1cc(NC(=O)c2[nH]cnc2C(N)=O)cc(C(=O)Nc2cccc(C(F)(F)F)c2)c1`, the DAPI nuclei signal change (viability), lower = more cytotoxic was determined as -14.2% and the inhibition was 53.7% (active).

Turning to `CCNC(=O)C1(C)CCCN(C(=O)c2c(C)noc2C)C1` (stereo not given), the DAPI nuclei signal change (viability), lower = more cytotoxic is 4.88% and the inhibition is -5.1% (inactive).

As to `COc1ccc(NC(=O)C(=O)NCC(=O)Nc2cccc(C(F)(F)F)c2)cc1`, the DAPI nuclei signal change (viability), lower = more cytotoxic is -2.54% and the inhibition was 4.19% (inactive).

With `Cc1ccc2nc(C)cc(N/N=C/c3ccc(F)cc3)c2c1`, the DAPI nuclei signal change (viability), lower = more cytotoxic turned out to be 4.22% and the inhibition is 4.13% (inactive).

For the molecule `Cc1ccc(/C=N/NC(=S)NC2CCCCC2)o1`, the DAPI nuclei signal change (viability), lower = more cytotoxic is -2.44% and the inhibition was 15.8% (inactive).

Turning to `CN(C)CCNC(=O)c1cccc(-c2cnc3c(NC=O)cc(-c4cccc(C(F)(F)F)c4)cn23)c1`, the DAPI nuclei signal change (viability), lower = more cytotoxic turned out to be -5.39% and the inhibition was 55.2% (active).

On to `O=C(O)c1ccc([N+](=O)[O-])cc1Sc1ccsc1`, for which the DAPI nuclei signal change (viability), lower = more cytotoxic was -1.85% and the inhibition is -10.5% (inactive).

`CCOC(=O)Cc1ncccc1C(=O)Nc1ccc(OC(F)(F)F)cc1`: the DAPI nuclei signal change (viability), lower = more cytotoxic was -10.3% and the inhibition was -0.736% (inactive).

On to `CCc1ccc(OCC(O)CN2CCN(CCO)CC2)cc1` (stereo not given), for which the DAPI nuclei signal change (viability), lower = more cytotoxic stood at 4.43% and the inhibition was -3.68% (inactive).

As to `CN1CCN(c2ccc(NC(=O)COc3ccc(Cl)cc3Cl)cc2)CC1`, the DAPI nuclei signal change (viability), lower = more cytotoxic is 3.32% and the inhibition is -1.69% (inactive).

In the case of `COc1ccc(-c2cc(-c3ccc(N)cc3)nc(N)c2C#N)cc1OC`, the DAPI nuclei signal change (viability), lower = more cytotoxic turned out to be 172% and the inhibition was 21.5% (inactive).

With `O=C(OC12CC3CC(CC(C3)C1)C2)c1ccc(NCc2cc(O)ccc2O)cc1`, the DAPI nuclei signal change (viability), lower = more cytotoxic was -61.6% and the inhibition is 111% (inactive).

With `OC(c1ccc(Cl)cc1)c1ncc(-c2ccc(Cl)cc2)[nH]1` (stereo not given), the DAPI nuclei signal change (viability), lower = more cytotoxic came out at 11% and the inhibition is -53.7% (inactive).

In the case of `CCn1c2ccccc2c2cc(NC(=O)CNC)ccc21`, the DAPI nuclei signal change (viability), lower = more cytotoxic was -1.08% and the inhibition is 10.2% (inactive).

Regarding `O=C(Nc1nc2ccc([N+](=O)[O-])cc2s1)c1ccncc1`, the DAPI nuclei signal change (viability), lower = more cytotoxic is 12.5% and the inhibition is -10.5% (inactive).

As to `Cc1ccc(/C=N/NC(=S)Nc2cccc(S(=O)(=O)N(C)C)c2)o1`, the DAPI nuclei signal change (viability), lower = more cytotoxic is -39% and the inhibition was 65.8% (active).

For `CCN(C(=O)COC(=O)c1cc(S(=O)(=O)N2CCc3ccccc32)ccc1OC)C1CCS(=O)(=O)C1` (stereo not given), the DAPI nuclei signal change (viability), lower = more cytotoxic is -4.55% and the inhibition was 3.02% (inactive).

Turning to `CNc1cncc(-c2ccc(NS(C)(=O)=O)cc2)n1`, the DAPI nuclei signal change (viability), lower = more cytotoxic was -24.4% and the inhibition was 24.8% (inactive).

For the molecule `CCCCN(C=O)c1c(CC)nc2c(OCc3ccccc3C(=O)OC)cccn12`, the DAPI nuclei signal change (viability), lower = more cytotoxic was -7.9% and the inhibition was 4.1% (inactive).

For `COc1ccccc1-c1nn(Cc2ccccc2)cc1C(=O)N1CCN(c2ncccn2)CC1`, the DAPI nuclei signal change (viability), lower = more cytotoxic was -19.5% and the inhibition was 12.4% (inactive).

Consider `COc1ccc(-c2cc(NC=O)c3ncc(-c4cccc(C(=O)N(C)C)c4)n3c2)c(OC)c1`, for which the DAPI nuclei signal change (viability), lower = more cytotoxic came to -42.3% and the inhibition is 46% (inactive).

On to `COc1ccc(S(=O)(=O)N(C)C)cc1NC(=O)COC(=O)c1n[nH]c2ccccc12`, for which the DAPI nuclei signal change (viability), lower = more cytotoxic was found to be -4.57% and the inhibition is 4.68% (inactive).

With `CN(/N=C/c1ccccc1)C(=S)c1ccccc1`, the DAPI nuclei signal change (viability), lower = more cytotoxic was -19.1% and the inhibition was 63.6% (active).

As to `CC(=O)Nc1cccc(-c2ccnc3c2CC(C)(C(=O)NCc2ccco2)O3)c1` (stereo not given), the DAPI nuclei signal change (viability), lower = more cytotoxic was -40.5% and the inhibition was 43.4% (inactive).

In the case of `CC1=C(C(=O)N(C)C)CC(CC(=O)NCCc2ccccn2)C(=O)N1CCC1=CCCCC1` (stereo not given), the DAPI nuclei signal change (viability), lower = more cytotoxic was -8.79% and the inhibition is -1.46% (inactive).

`COc1ccccc1NC1=NC(c2ccc(Cl)cc2)N=C(N)N1` (stereo not given): the DAPI nuclei signal change (viability), lower = more cytotoxic was -23.4% and the inhibition is 58.3% (active).

On to `CN(CC(=O)Nc1c(Cl)cccc1Cl)C(=O)CC1OC(=O)c2ccccc21` (stereo not given), for which the DAPI nuclei signal change (viability), lower = more cytotoxic is -7% and the inhibition is 2.91% (inactive).

As for `CCOc1ccc(CN2CCN(Cc3ccc4cc(F)ccc4n3)CC2CCO)cc1` (stereo not given), the DAPI nuclei signal change (viability), lower = more cytotoxic was 1.54% and the inhibition is 7.07% (inactive).

Turning to `Cc1ccc(-c2nc3ccccc3[nH]2)cc1NC(=O)c1sc2ccccc2c1Cl`, the DAPI nuclei signal change (viability), lower = more cytotoxic was 17.5% and the inhibition is 58.3% (active).

As to `COc1ccc(OC)c2sc(NC(=O)C3COc4ccccc4O3)nc12` (stereo not given), the DAPI nuclei signal change (viability), lower = more cytotoxic was -0.689% and the inhibition is -1.03% (inactive).

As for `Cc1cc(C)cc(NC(=O)NCc2ccccn2)c1`, the DAPI nuclei signal change (viability), lower = more cytotoxic is 7.71% and the inhibition is -29.5% (inactive).

For the molecule `CC1CCN(C(=S)c2cccc([N+](=O)[O-])c2)CC1`, the DAPI nuclei signal change (viability), lower = more cytotoxic turned out to be 4.33% and the inhibition is -2.26% (inactive).

Regarding `CCOC(=O)/C=c1\s/c(=C\c2ccccc2OC)c(=O)n1CC(=O)N1CCOCC1`, the DAPI nuclei signal change (viability), lower = more cytotoxic amounted to -2.84% and the inhibition was 8.35% (inactive).

As to `CN(C)C(=O)c1cccc(-c2cnc3c(NC=O)cc(-c4ccc(C(=O)N5CCOCC5)cc4)cn23)c1`, the DAPI nuclei signal change (viability), lower = more cytotoxic was -40.1% and the inhibition was 52.5% (active).

With `O=C(CSc1n[nH]c(=O)n1-c1ccccc1)Nc1ccccc1C(F)(F)F`, the DAPI nuclei signal change (viability), lower = more cytotoxic was 4.07% and the inhibition was 6.49% (inactive).

On to `CN(C)S(=O)(=O)c1cccc(NC(=O)COc2ccc3ccccc3c2)c1`, for which the DAPI nuclei signal change (viability), lower = more cytotoxic was found to be -8.57% and the inhibition was -14% (inactive).

As to `O=C(COC(=O)c1ccccn1)NNC(=O)c1ccc(Br)cc1`, the DAPI nuclei signal change (viability), lower = more cytotoxic came to 1.16% and the inhibition was 11.9% (inactive).

In the case of `Cc1ccc(N(Cc2ccccc2O)C(=O)c2ccccc2F)cc1`, the DAPI nuclei signal change (viability), lower = more cytotoxic came out at 2.35% and the inhibition was -3.73% (inactive).

Regarding `COc1ccc(C(=O)NCc2ccccc2C)cc1S(=O)(=O)NC1CCCC1`, the DAPI nuclei signal change (viability), lower = more cytotoxic was 1.26% and the inhibition was -5.94% (inactive).

On to `COc1ccc(NC(=O)CN(C)CC(=O)Nc2cccc(C(F)(F)F)c2)cc1`, for which the DAPI nuclei signal change (viability), lower = more cytotoxic stood at 6.16% and the inhibition is -9.17% (inactive).

As for `COc1cc(C(=O)NCC(c2ccco2)N2CCCC2)ccc1OCc1ccccc1` (stereo not given), the DAPI nuclei signal change (viability), lower = more cytotoxic is 9.22% and the inhibition is 5.54% (inactive).

As for `COc1ccc(/C=C2/CCCc3ccccc3C2=O)cc1`, the DAPI nuclei signal change (viability), lower = more cytotoxic is -45.7% and the inhibition was 59.8% (active).

Regarding `CC(C)(c1ccccc1)c1ccc(OCCN)cc1`, the DAPI nuclei signal change (viability), lower = more cytotoxic is 10.8% and the inhibition is 22% (inactive).

Consider `Cc1ccc(NC(=O)CN(C)C(=O)c2ccc(Cl)c(S(=O)(=O)NCc3ccco3)c2)cc1`, for which the DAPI nuclei signal change (viability), lower = more cytotoxic came to -5.08% and the inhibition is 12.3% (inactive).

With `COc1ccc2sc(-c3ccc(N(C)C)cc3)c(C#CCO)c2c1`, the DAPI nuclei signal change (viability), lower = more cytotoxic was 426% and the inhibition was 66.7% (active).

For the origin of these results see PubChem BioAssay AID651582 (Sanford-Burnham Center for Chemical Genomics, 2012).
